Compound activity deposited in PubChem BioAssay by National Center for Advancing Translational Sciences (NCATS).
IL1B secr inh = inhibitors of inflammasome signaling (IL-1 beta secretion); THP-1 LPS/ATP IL-1B secretion, AlphaLISA, 16 h; stronger effect = lower value; activity change, % at 57.5 µM; hit rate 4.7% among 360,000; AID 743279; in the data active means activity change below about -50%; inconclusive means mostly about -30% to -49%
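Secreted IL-1B measured by AlphaLISA bead assay after 16 h compound exposure of THP-1 cells; compounds (final up to 57.5 uM) added 1 h before LPS (250 ng/mL) and ATP (1.25 mM) stimulation; lower signal means less secretion.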
HT1080 IDH1KD tx = toxicity to HT-1080 IDH1 knockdown cells (counter line); AID 686971; hit rate 2% among 360,000; Potency, µM (highest dose often 46.1 µM), inactives show at the highest dose activity, negative = toxicity, hits mostly cytotoxic; HT-1080 IDH1 knockdown viability, ATP luminescence, 48 h;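 further: potency means the concentration at half of the fitted maximal effect; 0% = DMSO wells and -100% = cell-free medium wells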
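HT-1080-IDH1KD cells (IDH1 knocked down), 750/well in RPMI with 5% FBS, treated with compound 48 h at 37 degrees C. Viability by CellTiter-Glo luminescence, normalised to DMSO and no-cell wells; concentration-response curves classed.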
DT40 TDP1 CPT = growth inhibition of DT40 Tdp1-/-;hTDP1 cells with camptothecin (screen for TDP1 inhibitors). chicken DT40 Tdp1-/-;hTDP1 cells + 20 nM CPT, ATP luminescence, 48 h. Potency, µM (titrated, usually from 46.2 µM), without a hit: top-dose activity change, negative = growth inhibition, most hits filed as inhibitors. hit rate 12% among 420,000; further: potency means the concentration at half of the fitted maximal effect; nearly all actives have a fitted effect of over 55% in size
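Chicken DT40 Tdp1-/- cells stably complemented with human TDP1 were seeded at 400 cells/well in medium containing 20 nM camptothecin, exposed to pin-transferred compounds, and grown at 37 °C for at least 48 hr. Viability was read as ATP luminescence.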
HT1080-NT tox = kills 2HG-producing HT-1080-NT fibrosarcoma cells | Potency, µM (titrated, usually from 46.1 µM), inactives show top-dose activity, negative = less viability, usual class: cytotoxic | hit rate 1.6% among 360,000 | HT-1080-NT fibrosarcoma viability, CellTiter-Glo ATP luminescence, 48 h | AID 686970;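 further: NT is the 2HG producing partner of a matched IDH1 knockdown line; potency means the concentration at half of the fitted maximal effect; 0% = DMSO-treated cells and -100% = media-only wells without cells; nearly all actives have a fitted effect of over 55% in size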
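Luminescent CellTiter-Glo readout after 48 hours of compound exposure at 37 degrees C defined viability of HT-1080-NT cells. Activity was normalized to DMSO wells and cell-free media wells; concentration-response curves were fitted and assigned curve classes.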
DT40 TDP1 no CPT = qHTS for Inhibitors of human tyrosyl-DNA phosphodiesterase 1 (TDP1): qHTS in cells in absence of CPT; DT40 Tdp1-/- hTDP1 cells, no CPT, ATP luminescence, 48 h; Potency, µM (top dose mostly 46.2 µM), inactives show top-dose activity change, negative = growth inhibition, hits mostly inhibitors; hit rate 15% among 420,000; AID 686978, 2013; further: potency means the concentration at half of the fitted maximal effect; nearly all actives have a fitted effect of over 55% in size
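Cells were dispensed at 400 per well, compounds added by pin tool, plates incubated ≥48 hr at 37 °C, then CellTiter-Glo added for 30 min at room temperature before luminescence reading. Line: DT40 Tdp1-/- complemented with hTDP1; camptothecin omitted.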
Starred values were filed as active, the others as inactive; ? = inconclusive; nt = no result given; ! = a repeat was not active; [ ] = another dose, or the depositor's remark. Shown are actives, neighbours in structure and some others; about 19% of the full set was active somewhere. Unless noted, the call rests on the fitted dose curve; in most records, active means well fitted curve in the direction sought with a large enough effect; inconclusive means small, poorly fitted or top-dose-only effect, or another doubt; inactive means no such curve, though single readings can be large; an effect the other way counts as inactive or inconclusive. Unless noted, on the % scale 0 is the no-effect control and ±100 the full control effect.

SMILES	IL1B secr inh	HT1080 IDH1KD tx	DT40 TDP1 CPT	HT1080-NT tox	DT40 TDP1 no CPT
CCOC(=O)c1c(NC(=O)/C=C/C(=O)O)sc(C)c1-c1ccc(F)cc1	-101*	?	?	21µM*	?
Cc1cc(/C=C2\Sc3ccccc3N2C)cc(C)[n+]1CC1CCCO1 (stereo unspecified)	-101*	?	0.0082µM*	9.2µM*	0.026µM*
CCCn1c(C(C)Nc2nc(-c3ccc(C)cc3)cs2)nc2cc(Cl)c(Cl)cc21 (stereo unspecified)	36	2%	?	7%	-36%
CC(=O)N1c2ccc(S(=O)(=O)N3CCCC(C(=O)NCc4ccccc4)C3)cc2CC1C (stereo unspecified)	-5	7%	-24%	0%	?
Cc1sc2ncn(CC(=O)N3CCN(c4ccc(Cl)cc4)CC3)c(=O)c2c1S(=O)(=O)N1CCN(c2ncccn2)CC1	nt	nt	12µM*	nt	?
O=[N+]([O-])c1ccc(Nc2nc(NCCN3CCOCC3)nc(Nc3ccc(Cl)cc3)n2)cc1	nt	nt	14µM*	nt	10µM*
O=C(CNC(=O)c1cc(Cl)cc([N+](=O)[O-])c1)OCC(=O)N1CCCCC1	-74*	-8%	-18%	-1%	0%
CC(C)=CCC/C(C)=C/CNC(=O)C[C@H]1C[C@H](C(=O)N2CCOCC2)[C@@]2(C)c3[nH]c4ccc(Cl)cc4c3CCN2C1=O	-65*	8%	23µM*	6%	?
CC1CCCCN1C(=O)CSc1nc2cc3c(cc2c(=O)n1Cc1ccc2c(c1)OCO2)OCO3 (stereo unspecified)	?	-9%	21µM*	-18%	23µM*
Cc1ccc(NC(=Nc2ccc(Br)cc2)N2CCOCC2)cc1C	-66*	?	?	?	21µM*
CN(NS(=O)(=O)c1ccc(Cl)cc1)c1nc(C(F)(F)F)nc2ccccc12	26	7%	-1%	0%	13%
Cn1nc(C2CC2)cc1NC(=O)C1(C)CCN1C(=O)c1ccccc1CCc1ccccc1 (stereo unspecified)	-9	6%	29µM*	?	16µM*
COc1cccc(-c2nc(NCC3CCCO3)c3ccccc3n2)c1O (stereo unspecified)	-84*	-2%	?	-6%	?
O=C(CN(C1CCCCC1)S(=O)(=O)c1ccc(F)cc1)NCC1CCCO1 (stereo unspecified)	-106*	4.6µM*	8.2µM*	3.7µM*	7.3µM*
COc1ccc(NC(=O)CN(c2ccc(C(C)C)cc2)S(=O)(=O)c2c(C)noc2C)cc1OC	19	2%	?	-3%	?
Cc1ccc(-c2nc3ccc(C)cn3c2Cc2ccccc2C(F)(F)F)cc1	-28	?	29µM*	?	?
Cc1ccccc1CCNC(=O)C1CCN(S(=O)(=O)c2ccc3c(ccn3C)c2)CC1	nt	nt	-28%	nt	?
COc1ccc(-n2cc(CN(C)C3CCOCC3)c(-c3cccc(F)c3)n2)cc1	-12	?	?	?	18µM*
Cc1cccc(NC(=O)CSc2nc3ccc(NC(=O)COc4ccccc4F)cc3s2)c1	nt	nt	16µM*	nt	6.5µM*
COc1cc(OC)cc(C(=O)N[C@H](C(=O)Nc2c(C)n(C)n(-c3ccccc3)c2=O)C(C)C)c1	-3	2%	?	6%	?
Cc1cc(NC(=O)/C=C/c2ccco2)ccc1NC(=O)c1ccccc1	-24	20%	-15%	17%	-26%
COc1ccc(OCc2cc(C(=O)N3CCCC(CO)C3)no2)c2ccccc12 (stereo unspecified)	-12	0%	?	-12%	15µM*
CCOC(=O)Cn1c(=O)oc2cc(S(=O)(=O)Nc3ccccc3F)ccc21	nt	nt	-16%	nt	-23%
CC(C)(C)c1ccc(OCC(=O)NNC(=S)NC(=O)c2ccco2)c(Br)c1	24	0%	21µM*	-1%	10µM*
COc1ccccc1Nc1nc(NCC2CCCO2)c2ccccc2n1 (stereo unspecified)	nt	?	23µM*	-59%	21µM*
SMILES	IL1B secr inh	HT1080 IDH1KD tx	DT40 TDP1 CPT	HT1080-NT tox	DT40 TDP1 no CPT
O=C1CCCCCN1C(=O)c1ccccc1	9	15%	-9%	13%	-8%
OC(CN1CCCCC1)Cn1c2ccccc2c2cc(Br)ccc21 (stereo unspecified)	-75*	?	16µM*	23µM*	16µM*
COc1ccc(CN2CCC(n3nccc3NC(=O)CCc3ccccc3)CC2)c(C)c1C	-6	0%	?	11%	?
C=CCOc1ccc(C2N3CC4(CC)CN2CC(CC)(C3)C4=O)cc1 (stereo unspecified)	-10	24%	?	25%	?
O=C(Nc1ccccc1OC(=O)c1ccccc1)c1ccccc1	59	15µM*	?	?	29µM*
COc1ccc(CCNC(=O)C(=O)NCC2CCCN2S(=O)(=O)c2cccs2)cc1 (stereo unspecified)	-11	-3%	?	2%	?
CCCCCCCn1c(C)nnc1-c1cnn(C)c1N	0	-4%	-8%	-5%	7%
Cc1cc(N=Cc2c(O)ccc3cc(Br)ccc23)no1	19	-27%	-26%	-21%	-8%
O=C1C2C3C=CC(CC3)C2C(=O)N1c1ccccc1F (stereo unspecified)	4	15%	-29%	8%	-26%
CCOc1ccccc1OCCOCCN1CCN(Cc2ccccc2)CC1	-6	-7%	?	2%	?
O=C(CSc1ccc(-c2ccc(F)cc2)nn1)NC1CCCCC1	20	0%	-13%	0%	-29%
CCOC(=O)c1ccc2ncc(C(=O)OCC)c(NCCc3ccc(OC)c(OC)c3)c2c1	nt	nt	26µM*	nt	15µM*
O=C(C[C@H]1C/C=C\CC[C@H](Cc2ccc(F)cc2)C(=O)OC[C@@H](Cc2c[nH]c3ccccc23)NC1=O)NCCO	7	1%	?	0%	?
COc1ccc(NS(=O)(=O)c2cc(NS(=O)(=O)c3cccs3)ccc2C)cc1	13	-11%	-16%	-6%	-20%
COc1ccc(Nc2nc(-c3c(C)nc4ncccn34)cs2)cc1	-61*	0.0073µM*	0.0092µM*	0.013µM*	0.0073µM*
CNC(=O)C1CC(=O)N(c2ccc(OCC(=O)NCc3ccccc3)cc2)C1 (stereo unspecified)	-8	13%	1%	7%	-10%
O=c1c([N+](=O)[O-])c(NCCN2CCCCCC2)c2ccccc2n1-c1ccccc1	-5	4%	-19%	0%	-4%
CC1=C(c2ccc(C)c(C)c2)S(=O)(=O)N(Cc2ccc(C(=O)Nc3cc(F)ccc3F)cc2)C1=O	nt	nt	-18%	nt	?
CCOc1cc(/C=C/C(=O)O)ccc1OCCO	2	0%	13µM*	0%	18µM*
CCOC(=O)C1CCN(c2c(C(=O)c3ccc(OC)cc3)cnc3ccccc23)CC1	nt	nt	21µM*	nt	16µM*
O=C(NCc1ccc(Cl)cc1)C1CCCN(C(=O)c2ccc(Cl)cc2)C1 (stereo unspecified)	-4	28%	?	2%	?
COc1ccc(NCc2cccn2-c2nnc(N3CCC(C)CC3)s2)c(OC)c1	nt	nt	?	nt	16µM*
CCOc1ccc(S(=O)(=O)N(CC)CC)cc1N	-1	-7%	1%	2%	-25%
